About 410 targets per protein were measured; listed, in parts, are those with the strongest signals and a random draw of the rest.
Key:
Test in all cases: glycan array binding signal (z-score within array); higher = stronger binding
Conditions in all cases: glycan notation: IUPAC condensed, linker removed
Gal3S(b1-3)GalNAc = biological target: Gal3S(b1-3)GalNAc
Method in brief: (§1)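 Glycan array data came from 3228 arrays in the Consortium for Functional Glycomics database, and only arrays with an available protein sequence were kept. Glycan names were put into IUPAC-condensed notation, and columns mapping to the same glycan were averaged. The binding signal is a within-array Z-score, averaged across arrays of one protein sequence run at different concentrations or buffers and across linkers. A negative Z-score can be read as non-binding.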

Gal3S(b1-4)Glc = biological target: Gal3S(b1-4)Glc
Method in brief: as §1

Gal6S(b1-3)GlcNAc = biological target: Gal6S(b1-3)GlcNAc
Method in brief: as §1

Gal6S(b1-3)GlcNAc6S = biological target: Gal6S(b1-3)GlcNAc6S
Method in brief: as §1

GalNAc(b1-3)GalNAc = biological target: GalNAc(b1-3)GalNAc
Method in brief: as §1

[1] = biological target: GalNAc(b1-4)GlcNAc(b1-3)GalNAc(b1-4)GlcNAc
Method in brief: as §1

Glc(b1-4)Glc = biological target: Glc(b1-4)Glc
Method in brief: as §1

GlcA(b1-3)Gal = biological target: GlcA(b1-3)Gal
Method in brief: as §1

[2] = biological target: GlcA3S(b1-3)Gal(b1-4)GlcNAc(b1-3)Gal(b1-4)Glc
Method in brief: as §1

[3] = biological target: GlcNAc(a1-4)Gal(b1-4)GlcNAc(b1-3)Gal(b1-4)[Fuc(a1-3)]GlcNAc(b1-3)Gal(b1-4)[Fuc(a1-3)]GlcNAc
Method in brief: as §1

[4] = biological target: GlcNAc(b1-2)Gal(b1-3)GalNAc
Method in brief: as §1

[5] = biological target: GlcNAc(b1-2)Man(a1-3)[GlcNAc(b1-2)Man(a1-6)]Man(b1-4)GlcNAc(b1-4)GlcNAc
Method in brief: as §1

[6] = biological target: GlcNAc(b1-2)[GlcNAc(b1-4)]Man(a1-3)[GlcNAc(b1-4)][GlcNAc(b1-2)Man(a1-6)]Man(b1-4)GlcNAc(b1-4)GlcNAc
Method in brief: as §1

[7] = biological target: GlcNAc(b1-2)[GlcNAc(b1-6)]Man(a1-6)[GlcNAc(b1-2)Man(a1-3)]Man(b1-4)GlcNAc(b1-4)[Fuc(a1-6)]GlcNAc
Method in brief: as §1

[8] = biological target: GlcNAc(b1-3)Gal(b1-4)GlcNAc(b1-3)Gal(b1-4)GlcNAc(b1-2)Man(a1-3)[GlcNAc(b1-3)Gal(b1-4)GlcNAc(b1-3)Gal(b1-4)GlcNAc(b1-2)Man(a1-6)]Man(b1-4)GlcNAc(b1-4)[Fuc(a1-6)]GlcNAc
Method in brief: as §1

[9] = biological target: GlcNAc(b1-3)Gal(b1-4)GlcNAc(b1-3)Gal(b1-4)GlcNAc(b1-3)Gal(b1-4)GlcNAc(b1-3)Gal(b1-4)GlcNAc(b1-2)[GlcNAc(b1-3)Gal(b1-4)GlcNAc(b1-3)Gal(b1-4)GlcNAc(b1-3)Gal(b1-4)GlcNAc(b1-3)Gal(b1-4)GlcNAc(b1-6)]Man(a1-6)[GlcNAc(b1-3)Gal(b1-4)GlcNAc(b1-3)Gal(b1-4)GlcNAc(b1-3)Gal(b1-4)GlcNAc(b1-3)Gal(b1-4)GlcNAc(b1-2)Man(a1-3)]Man(b1-4)GlcNAc(b1-4)[Fuc(a1-6)]GlcNAc
Method in brief: as §1

[10] = biological target: GlcNAc(b1-3)[GlcNAc(b1-4)][GlcNAc(b1-6)]GlcNAc
Method in brief: as §1

[11] = biological target: GlcNAc(b1-4)GlcNAc(b1-4)GlcNAc(b1-4)GlcNAc(b1-4)GlcNAc
Method in brief: as §1

Man(a1-3)[Man(a1-6)]Man = biological target: Man(a1-3)[Man(a1-6)]Man
Method in brief: as §1

[12] = biological target: Man(a1-3)[Man(a1-6)]Man(a1-6)[Man(a1-2)Man(a1-3)]Man(b1-4)GlcNAc(b1-4)GlcNAc
Method in brief: as §1

[13] = biological target: Neu5Ac(a2-3)Gal(b1-3)[Fuc(a1-4)]GlcNAc
Method in brief: as §1

[14] = biological target: Neu5Ac(a2-3)Gal(b1-3)]Neu5Ac(a2-3)Gal(b1-4)]GlcNAc
Method in brief: as §1

[15] = biological target: Neu5Ac(a2-3)Gal(b1-4)GlcNAc(b1-2)Man(a1-3)[GlcNAc(b1-4)][Neu5Ac(a2-3)Gal(b1-4)GlcNAc(b1-2)Man(a1-6)]Man(b1-4)GlcNAc(b1-4)GlcNAc
Method in brief: as §1

[16] = biological target: Neu5Ac(a2-3)Gal(b1-4)GlcNAc(b1-2)Man(a1-3)[Neu5Ac(a2-3)Gal(b1-4)GlcNAc(b1-2)Man(a1-6)]Man(b1-4)GlcNAc(b1-4)[Fuc(a1-6)]GlcNAc
Method in brief: as §1

[17] = biological target: Neu5Ac(a2-3)Gal(b1-4)GlcNAc(b1-3)Gal(b1-4)GlcNAc(b1-3)Gal(b1-4)GlcNAc
Method in brief: as §1

[18] = biological target: Neu5Ac(a2-3)Gal(b1-4)[Fuc(a1-3)]GlcNAc(b1-3)GalNAc
Method in brief: as §1

[19] = biological target: Neu5Ac(a2-8)Neu5Gc(a2-3)Gal(b1-4)GlcNAc
Method in brief: as §1

B1: PX9961KLbvu-535-38-535 (Bacteroides vulgatus) (protein)
chain: DKAYTDAESYTKGLHKIYSVWALSGQDGSSSSDISGLDAGNTALLRCWWTLQEQPTDEMKNAWNDAWCTEVNYMTWTTNKVEPIEGVYQRCMYIVALVNEFLKNIPNAPESIDKESYIAQARFNRAFAYYVLMDMFALPPFITEKNYSIEPAPLSREDLFNWIEAELNEIKPNLPSPRSEYGVADQAVASALLARMYLNAEIYTGKARYTECINACNEVIKAGYQLADNYADLFKADNGENPDTKKEIIYPIIFDGDKTQSWGMAAIIIGARGAEDKDVLLAHSGVDQGWAGFRATSNLVHLFDFQNDEEPKASEIQDKRGIFYDKGRSIDITSSVSGTFETEGWSVFKFSNLNSNGQPGKNTLWVDTDFPMFRLGDIYLMYAEAVARGGEGSKASAVEYINALRKRAYGDDKHNISENWLEENNFRNLLDERGRELYWEGIRRTDLVRFDLLTSGSYTWDFKGGINTGVGVNKRYNVYPIPVTDLTVNGNLQQNEGY
- glycan array binding signal (z-score) (Gal3S(b1-3)GalNAc): -0.326
- glycan array binding signal (z-score) (Gal3S(b1-4)Glc): 1.38
- glycan array binding signal (z-score) (Gal6S(b1-3)GlcNAc): 0.63
- glycan array binding signal (z-score) (Gal6S(b1-3)GlcNAc6S): 1.44
- glycan array binding signal (z-score) (GalNAc(b1-3)GalNAc): -0.606
- glycan array binding signal (z-score) [1]: -0.094
- glycan array binding signal (z-score) (Glc(b1-4)Glc): -0.497
- glycan array binding signal (z-score) (GlcA(b1-3)Gal): -0.742
- glycan array binding signal (z-score) [2]: -0.814
- glycan array binding signal (z-score) [3]: 0.673
- glycan array binding signal (z-score) [4]: 0.183
- glycan array binding signal (z-score) [5]: -0.632
- glycan array binding signal (z-score) [6]: 1.4
- glycan array binding signal (z-score) [7]: 0.105
- glycan array binding signal (z-score) [8]: 1.82
- glycan array binding signal (z-score) [9]: 1.39
- glycan array binding signal (z-score) [10]: -0.666
- glycan array binding signal (z-score) [11]: -0.429
- glycan array binding signal (z-score) (Man(a1-3)[Man(a1-6)]Man): -0.077
- glycan array binding signal (z-score) [12]: 0.357
- glycan array binding signal (z-score) [13]: 1.01
- glycan array binding signal (z-score) [14]: -0.578
- glycan array binding signal (z-score) [15]: -0.451
- glycan array binding signal (z-score) [16]: 0.475
- glycan array binding signal (z-score) [17]: -0.106
- glycan array binding signal (z-score) [18]: 0.19
- glycan array binding signal (z-score) [19]: 19.4

— the supplement of paper PMC8728848
